Assay results published in PubChem BioAssay (NCI).
About 79,000 compounds went through this panel and 15% of them were active in at least one assay; those are over-represented in the sample as a whole. The source made the active and inactive calls. Rule as the data show it: active = growth inhibition above about 70%; inactive = the rest.

Experiments:
[1] = NCI Yeast Anticancer Drug Screen. Data for the rad50 strain (AID 155);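 also: 0% = growth of vehicle-only cultures of the same strain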; conditions: S. cerevisiae rad50 strain growth inhibition; at 50.0 µM; active compounds read high
Summary of the method: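 Cells are treated with compound, grown, and their growth is then scored against vehicle-only cultures of the same repair-deficient yeast strain.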

[2] = NCI Yeast Anticancer Drug Screen. Data for the mec2-1 strain (AID 157); conditions: S. cerevisiae mec2-1 strain, at 50.0 µM, active compounds read high
Summary of the method: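 Test agents were screened against the mec2-1 yeast strain, with defined DNA repair or cell cycle alteration. Growth was scored as inhibition against vehicle-only controls.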

[3] = NCI Yeast Anticancer Drug Screen. Data for the sgs1 mgt1 strain (AID 161);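 also: 0% = growth of cultures given vehicle only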; conditions: S. cerevisiae sgs1 mgt1 strain, at 50.0 µM, active compounds read high
Summary of the method: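 Read-out: growth inhibition vs vehicle controls. Cells: mutant yeast strain deficient in DNA damage repair.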

[4] = NCI Yeast Anticancer Drug Screen. Data for the cln2 rad14 strain (AID 165);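 also: 0% = growth equal to vehicle treated cultures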; conditions: S. cerevisiae cln2 rad14 strain, at 50.0 µM, active compounds read high
Summary of the method: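 Growth of compound-exposed yeast (cln2 rad14 genotype) measured and expressed as inhibition relative to vehicle.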

[5] = NCI Yeast Anticancer Drug Screen. Data for the bub3 strain (AID 167); conditions: S. cerevisiae bub3 mutant strain, at 50.0 µM, active compounds read high
Summary of the method: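 Part of a panel of yeast mutants defective in DNA damage repair or cell cycle regulation. Each strain is grown with compound, and inhibition is calculated relative to solvent-treated cultures.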

[6] = NCI Yeast Anticancer Drug Screen. Data for the mlh1 rad18 strain (AID 175); conditions: S. cerevisiae mlh1 rad18 strain growth inhibition; at 50.0 µM; active compounds read high
Summary of the method: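 In this whole-cell yeast screen, a strain with altered DNA damage repair is challenged with compound, and its growth is measured against matched vehicle-treated controls.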

Measured: growth inhibition

CC(=O)C(N)Cc1ccccc1 (stereo unspecified)
inactive: [1] 24.4% | [2] 17.2% | [3] 10% | [4] -26.6% | [5] 23.2% | [6] 15.2%

CCC1(CC)C(=O)NC(=NCCCC(N)C(=O)O)NC1=O (stereo unspecified)
inactive: [1] 8.75% | [2] -3.05% | [3] 8.15% | [4] 11.4% | [5] 23.6% | [6] 7.4%

O=C1C2CC(CN3CCCCC23)C2CCCCN12 (stereo unspecified)
inactive: [1] -4.55% | [2] -24.1% | [3] 18.9% | [4] 8.35% | [5] -4.15% | [6] -24.2%

CN1CCOP(=O)(Oc2ccccc2)N1 (stereo unspecified)
inactive: [1] -46% | [2] -17.4% | [3] -26.1% | [4] -64.2% | [5] 4.5% | [6] -16.1%

Clc1ccc(NC2=NCCS2)cc1Cl
inactive: [1] -9% | [2] -22.8% | [3] 41.4% | [4] -7.55% | [5] -3.05% | [6] 10.9%

CC(=N\[O-])/C(C)=N/[O-].CC(=N\[O-])/C(C)=N/[O-].[Cu+2]
inactive: [1] 42.8% | [2] 22.9% | [3] 15% | [4] -18.9% | [5] 33.5% | [6] 29.2%

Cc1ccc(C)c(C(C)NC2=NCCO2)c1 (stereo unspecified)
inactive: [1] -3.95% | [2] -7.95% | [3] -11.7% | [4] 1.2% | [5] -9.9% | [6] 19%

CC(=O)N1CN2CN(C1)CN(C(C)=O)C2
inactive: [1] 0.3% | [2] -8.95% | [3] -5.3% | [4] -26.6% | [5] -9.05% | [6] -5.85%

C1CCC2[N-]CCCC2C1.C1CCC2[N-]CCCC2C1.[Cl][Pt+2][Cl] (stereo unspecified)
inactive: [1] 42.2% | [2] 36% | [3] 55.2% | [4] 22.9% | [5] 59.4% | [6] 64.6%

FC1(F)[Se]C2C3CCC(C3)C2C1(F)F (stereo unspecified)
inactive: [1] -30.9% | [2] -11.6% | [3] -3.6% | [4] -16.1% | [5] -0.15% | [6] -40.7%

Cc1ccccc1C(=O)[O][Pb]([CH3])([CH3])[CH3]
inactive: [1] 21.4% | [2] -48% | [3] -6.5% | [4] -27.9% | [5] 0% | [6] 7%

CCN1CCC2OCOC2C1 (stereo unspecified)
inactive: [1] 8.5% | [2] 2.85% | [3] 2.9% | [4] 0.5% | [5] -0.05% | [6] 33.6%

O=P(N=C=S)(N=C=S)N=C=S
inactive: [1] 5.45% | [2] 6.6% | [3] 9.4% | [4] -11.6% | [5] 0.4% | [6] -12.8%

ClCc1ccc(Cl)c(Cl)c1
inactive: [1] 16.1% | [2] 3.8% | [3] -3.05% | [4] 10.4% | [5] 1.5% | [6] -20.4%

Cc1cc(C)[c]([Hg][Cl])c(C)c1
active: [1] 98.5% | [2] 98.7% | [3] 98.7% | [4] 96.2% | [5] 98.7% | [6] 97.8%

CCC(OC(=O)C1C(C=C(C)C)C1(C)C)c1cc2c(cc1Cl)OCO2 (stereo unspecified)
inactive: [1] -8.05% | [2] -19.1% | [3] -7.3% | [4] -13.3% | [5] -10.7% | [6] -20.8%

O=C(NC(Cl)=C(Cl)Cl)P(=O)(c1ccccc1)c1ccccc1
inactive: [1] -16.6% | [2] -28.3% | [3] 10.8% | [4] 17.2% | [5] -5.4% | [6] 3%

CC(NC(=O)c1c(O)[nH]c(=S)[nH]c1=O)c1ccc([N+](=O)[O-])cc1 (stereo unspecified)
inactive: [1] 17.9% | [2] 13.8% | [3] 35.8% | [4] 19.4% | [5] 12.1% | [6] 14.6%

Cc1cc2[nH]c3c(C#N)c(OC(=O)N(C)C)c(-c4ccccc4)c(=O)n3c2cc1C
inactive: [1] -8.75% | [2] 9.5% | [3] -7.85% | [4] -7.15% | [5] 1.9% | [6] 1.6%

CCCCNC(=O)CCl
inactive: [1] 13.4% | [2] 13.7% | [3] 9.15% | [4] -0.4% | [5] 9.3% | [6] 13.8%

CCOP(=O)(OCC)/C(C#N)=C/c1cnc[nH]1
inactive: [1] -51.6% | [2] -30.6% | [3] -38% | [4] -17.2% | [5] -20.2% | [6] -54.5%

Nc1ccc(S(=O)(=O)F)cc1
inactive: [1] -22% | [2] -54% | [3] -34.6% | [4] 16.8% | [5] -35.3% | [6] -22.2%

CN(C)[C@@H]1C(=O)C(C(N)=O)=C(O)[C@@]2(O)C(=O)C3=C(O)c4c(O)ccc(Cl)c4[C@@](C)(O)[C@H]3C[C@@H]12
inactive: [1] -16.9% | [2] 1.1% | [3] 13.2% | [4] -6.6% | [5] -8.8% | [6] -4.1%

O=c1cc(CCl)occ1O
inactive: [1] 7.35% | [2] 19.5% | [3] 20.6% | [4] -5.75% | [5] 16.1% | [6] 15.1%

CCOP(=O)(OCC)O/N=C(/CC)c1ccccc1
inactive: [1] 5.35% | [2] -8.75% | [3] 11.4% | [4] -13.4% | [5] -1.55% | [6] -12.1%

NC(=O)C1(Br)CCCCC1
inactive: [1] -11.8% | [2] -18.9% | [3] -10.5% | [4] -7.25% | [5] 8.45% | [6] -3.55%

Cc1ccc(NC(=O)/C=C/c2ccc([N+](=O)[O-])cc2)cc1S(=O)(=O)F
inactive: [1] -2.05% | [2] 27.9% | [3] 30% | [4] -5.6% | [5] 45% | [6] 15.2%

CSCCC(NC(=O)C(Cc1ccccc1)NC(=O)CNC(=O)CNC(=O)C(N)Cc1ccc(O)cc1)C(=O)O (stereo unspecified)
inactive: [1] 12.4% | [2] 2.2% | [3] -6.45% | [4] 26.2% | [5] 14.4% | [6] 16.2%

COc1cc(C2c3cc4c(cc3OC3(OC)COC(=O)C23)OCO4)cc(OC)c1OC(C)=O (stereo unspecified)
inactive: [1] -8.95% | [2] 0.45% | [3] -2.05% | [4] -6.9% | [5] -24.6% | [6] 8.1%

O=[C-]CC(=O)c1ccccc1.O=[C-]CC(=O)c1ccccc1.[Fe+2]
inactive: [1] -7.85% | [2] 3.15% | [3] 8.5% | [4] 12% | [5] -0.65% | [6] 6.15%

C1CC[N-]CC1.CN(C)P(=O)(N(C)C)N(C)C.OO.OO.[O]=[Mo]
inactive: [1] 11.3% | [2] -16% | [3] 15.6% | [4] 17.4% | [5] 11.9% | [6] 15.7%

COc1cc(C2c3[nH]c4ccccc4c3C[C@H]3COC(=O)N23)cc(OC)c1OC (stereo partly specified)
inactive: [1] 62.6% | [2] 15.3% | [3] 57.5% | [4] 24.4% | [5] 54% | [6] -10.2%

CC1(C(=O)O)OC1c1ccccc1 (stereo unspecified)
inactive: [1] 4.2% | [2] 1.2% | [3] 6.85% | [4] -11.7% | [5] 10.2% | [6] -7.7%

CCCCOP(=O)(Nc1ccc(Cl)cc1)OCCCC
active: [1] 99.3% | [2] 99.7% | [3] 99.5% | [4] 99.2% | [5] 99.4% | [6] 99.5%

CN(C)P(=O)(CC(O)c1ccccc1)N(C)C (stereo unspecified)
inactive: [1] 18.6% | [2] -2.05% | [3] -14.5% | [4] -8.05% | [5] 8.5% | [6] 10.9%

CNCCc1ccc(O)c2ccc3ccc(OC)c(O)c3c12
inactive: [1] 2.5% | [2] -7.25% | [3] -14.2% | [4] 5.25% | [5] -17.3% | [6] 4.05%

CNCC(C)c1ccccc1OC (stereo unspecified)
inactive: [1] -9.6% | [2] -6.7% | [3] 2% | [4] 26.4% | [5] 13.3% | [6] -5.9%

CC(C(=O)c1ccccc1)N(C)Cc1ccccc1 (stereo unspecified)
inactive: [1] -27.4% | [2] -2.05% | [3] 6.75% | [4] -36.7% | [5] 42.5% | [6] 17.1%

OC(c1ccccc1)C(c1ccccc1)N1CCOCC1 (stereo unspecified)
inactive: [1] -8.45% | [2] 4.1% | [3] -1.3% | [4] 1.65% | [5] 7.9% | [6] 9.75%

C[Se]c1ncnc2c1c(C#N)cn2C1OC(CO)C(O)C1O (stereo unspecified)
inactive: [1] 0.75% | [2] 14.3% | [3] -3.3% | [4] -13.5% | [5] 1.45% | [6] 2.65%

O=c1cc([N+](=O)[O-])n(O)cc1[N+](=O)[O-]
inactive: [1] 31.1% | [2] 12.6% | [3] 32.5% | [4] 21.2% | [5] -4.1% | [6] 44.5%
